# This excerpt belongs to a sample that is enriched for hits.
# ALOX12 inh = blocks human arachidonate 12S-lipoxygenase. P18054. purified 12hLO, xylenol orange hydroperoxide absorbance. Potency, µM (top dose mostly 108 µM), without a hit: at the top dose activity change, negative = inhibition, actives largely listed as inhibitors. 580,000 tested, 1.1% active. AID 1671190; further: on the % scale 0 is the no-effect control and ±100 the full control effect
# Target sequence (P18054 whole entry, looked up): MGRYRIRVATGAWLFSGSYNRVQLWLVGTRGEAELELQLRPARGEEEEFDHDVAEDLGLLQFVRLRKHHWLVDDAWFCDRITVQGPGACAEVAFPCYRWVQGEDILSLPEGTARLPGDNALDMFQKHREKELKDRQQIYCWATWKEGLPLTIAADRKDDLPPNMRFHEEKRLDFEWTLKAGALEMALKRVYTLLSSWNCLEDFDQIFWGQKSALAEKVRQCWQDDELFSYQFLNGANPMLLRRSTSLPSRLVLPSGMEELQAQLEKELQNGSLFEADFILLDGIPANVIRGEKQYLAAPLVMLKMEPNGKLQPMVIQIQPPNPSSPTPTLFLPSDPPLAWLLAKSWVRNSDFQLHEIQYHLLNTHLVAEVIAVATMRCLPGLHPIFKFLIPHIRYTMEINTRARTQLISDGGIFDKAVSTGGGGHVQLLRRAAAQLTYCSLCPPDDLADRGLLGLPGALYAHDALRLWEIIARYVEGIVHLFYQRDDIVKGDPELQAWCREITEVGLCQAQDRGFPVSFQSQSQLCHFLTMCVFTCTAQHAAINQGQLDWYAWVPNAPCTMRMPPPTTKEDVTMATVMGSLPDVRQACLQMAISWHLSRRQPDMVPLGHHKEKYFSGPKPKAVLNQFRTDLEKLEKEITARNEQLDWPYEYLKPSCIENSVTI
#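 Purified human 12hLO (150 nM final) in 25 mM Hepes, 0.01% Triton X-100, pH 7.0 was preincubated 15 min at room temperature with compound. Then 40 uM arachidonic acid was added, 30 min. Hydroperoxide was read by Fe-XO absorbance ratio 573/405 nm.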
# Sfp inh = Sfp phosphopantetheinyl transferase inhibition | Q9F4F7 | Biochemical Sfp PPTase activity, qHTS | Potency, µM, for the others: largest response in the series, negative = inhibition, usual class: inhibitors | 310,000 tested, 3.5% active;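 further: the enzyme is Sfp with the accession as filed and its product quenches rhodamine fluorescence; 0% = enzyme reaction without inhibitor and -100% = no enzyme wells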
#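 Reaction rates are the 30-min fluorescence difference (ex 525, em 598 nm) in wells containing 15 nM Sfp, 5 uM rhodamine-CoA and 12.5 uM BHQ-2-YbbR at pH 7.6 with 10 mM MgCl2.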
# G9a inh = G9a (human) methyltransferase inhibition | Q96KQ7 | G9a H3K9 monomethylation, AlphaScreen, 2 h | Potency, µM (doses to about 102 µM), inactives show top-dose activity, negative = inhibition, hits mostly inhibitors | 350,000 tested, 8.8% active | AID 504332; further: on the % scale 0 is the no-effect control and ±100 the full control effect; nearly all actives have a fitted effect of over 75% in size
#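 G9a (20 nM) was preincubated 15 min with compound, then reacted 2 h at room temperature with 500 nM biotin-H3K9 peptide and 20 µM SAM. Monomethyl-H3K9 detected by AlphaScreen using anti-H3K9me1 antibody.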
# Glioma ERSR ind = induces the endoplasmic reticulum stress response in human glioma cells; Potency, µM, inactives show at the highest dose activation, actives largely listed as activators; U87-MG GRP78 promoter luciferase reporter, 16 h; 420,000 tested, 0.02% active; further: series mostly up to about 76 µM; % of control where 0% means no effect; nearly all actives have a fitted effect of over 35% in size
#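 Stably transfected U87-MG glioma cells carrying a GRP78-based luciferase sensor; 16 h compound incubation. Luminescence end-point read 10 min after Bright-Glo addition at room temperature.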
# VDR inh = inhibitors of human vitamin D receptor; P11473; Potency, µM, inactives show max response, negative = inhibition, usual class: inhibitors; 400,000 tested, 0.93% active; VDR-SRC2-3 peptide fluorescence polarization, 2 h; further: on the % scale 0 is the no-effect control and ±100 the full control effect
#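 VDR–SRC2-3 interaction, FP format. Cmpds 23 nl via pintool, brief spin, 2 h ambient incubation.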
# Active calls of the source: *; ? = inconclusive; . = not tested or not shown; [ ] = another dose, or the depositor's remark. The call rests on the fitted dose curve; in most records, active means well fitted curve in the direction sought with a large enough effect; inconclusive means small, poorly fitted or top-dose-only effect, or another doubt; inactive means no such curve, though single readings can be large; an effect the other way counts as inactive or inconclusive. Potency means the concentration at half of the fitted maximal effect.
SMILES,ALOX12 inh,Sfp inh,G9a inh,Glioma ERSR ind,VDR inh
O=C(Nc1ccc([C@@H](O)[C@H]2COCC(=O)N2Cc2ccc(C(F)(F)F)cc2)cc1)C1CCCC1,0.9%,.,.,.,.
COc1ccc(OC)c(/C=C/C(=O)OC2(C(F)(F)F)C(=O)Nc3c2ccc2ccccc32)c1 (configuration not stated),-83.6%,.,.,.,.
O=C(NCCc1nc(-c2cccnc2)no1)c1coc2c1C(=O)CCC2,-19.4%,.,.,.,.
O=C(COc1ccc(Cl)cc1Cl)NNC(=S)NC(=O)c1ccco1,?,?,7.94µM*,5.8%,3.4%
O=S(=O)(O)c1cc(O)c2cc(Nc3ccccc3)ccc2c1,35.5µM*,.,.,-5.9%,?
C#CC1(O)CC(C)N(C)CC1C (configuration not stated),0.9%,.,.,.,.
CCC(=O)N1CCN(c2ccc(NC(=O)c3ccc4c(c3)OCCO4)cc2)CC1,-9.2%,13.4%,-3.2%,0.9%,5.0%
CN(Cc1cc(=O)n2ccsc2n1)Cc1nc2ccccc2c(=O)[nH]1,37.0%,4.47µM*,?,-2.8%,12.0%
CCCn1nnnc1NC(=O)c1cccs1,-0.8%,-26.0%,35.5µM*,-3.1%,-13.6%
NC(=O)CC(c1ccccc1)c1ccco1 (configuration not stated),-23.1%,13.4%,-0.5%[59 µM],-6.0%,-11.5%
COc1cc(CNc2ncc(-c3ccc(Br)cc3)n2C)cc(OC)c1OC,-80.2%,-26.9%,25.1µM*,-4.2%,-1.2%
COc1cccc(-n2cc(CN(C)Cc3cn(-c4ccccc4)nn3)cn2)c1,37.7%,.,.,.,.
CCN1CCN(c2ccc(S(=O)(=O)N3CCCCC3)cc2NC(=O)c2cccc(C(F)(F)F)c2)CC1,?,.,12.6µM*,-4.6%,-24.4%
CCC(/C=N/NC(N)=O)=C\c1ccccc1,0.6%,.,.,.,.
O=C(O)c1ccc2c(c1)C(=O)/C(=C/c1ccccc1)C2=O,-18.1%,-0.9%,12.6µM*,-5.5%,?
COc1cccc(N2CC(C(=O)NCCNC(=O)c3cn(C)c4ccccc34)CC2=O)c1 (configuration not stated),42.4%,.,.,.,.
Cc1cccc(N=Nc2c(C)[nH]n(C(N)=S)c2=O)c1C,-13.9%,-4.9%,?,.,.
Cc1cc(C2=NNC(=NCc3ccccc3)SC2)c(C)n1-c1c(C)n(C)n(-c2ccccc2)c1=O,-25.1%,-3.3%,-15.7%[59 µM],-6.0%,8.3%
N#Cc1ccsc1NC(=O)c1ccc(Cl)c([N+](=O)[O-])c1,-20.3%,-3.0%,.,1.7%,0.8%
Fc1ccc(Cn2nnnc2C(c2ccc(Cl)cc2)N2CCSCC2)cc1 (configuration not stated),?,-5.7%,50.1µM*,-4.4%,0.9%
Cc1nc(N2CCN(C(=O)Cc3ccc(Cl)cc3)CC2)cc(C(F)(F)F)n1,2.6%,.,.,.,.
Cc1c(CCl)cc(C(=O)O)cc1CCl,5.62µM*,.,.,.,.
COc1cccc(C2=CC(c3ccccc3)n3nnnc3N2)c1 (configuration not stated),-8.7%,44.7µM*,39.8µM*,4.1%,-5.3%
O=[N+]([O-])c1cc(Cl)c(O)c2ncccc12,5.62µM*,-40.0%,25.1µM*,-2.5%,7.3%
O=c1c2c3c(sc2nc2n1CCCCC2)CCCC3,-28.5%,31.6µM*,?,-0.7%,-16.5%
SMILES,ALOX12 inh,Sfp inh,G9a inh,Glioma ERSR ind,VDR inh
COc1ccc(CNC(=O)COC(=O)c2ccc(S(=O)(=O)N3CCCCCC3)cc2)cc1OC,4.0%,.,.,.,.
COc1ccccc1NC(=O)Nc1c(NC2CCCC2)c2ccccc2oc1=O,4.6%,.,.,.,.
Cc1ccnc(SCC(=O)c2ccc(Br)s2)n1,-16.5%,79.4µM*,17.8µM*,5.5%,-27.9%
CCOC(=O)c1cccc(NC(=O)CCc2nc3c(C)nn(-c4ccc(C)cc4)c3n(CC)c2=O)c1,2.4%,.,.,.,.
CC(NC(=O)Nc1cccc(F)c1)c1ccc2c(c1)OCO2 (configuration not stated),-13.1%,4.1%,.,-2.9%,8.4%
O=C([C@@H]1C[C@@H](c2ccc(F)cc2)N(Cc2ccccc2)C1)N1CCN(c2ccccn2)CC1,-18.1%,.,.,.,.
O=C(CCc1cccs1)Nc1cccc(C(=O)N2CCCC2)c1,-21.9%,.,.,.,.
COc1ccc(/C=N/n2cnn(Cc3ccccc3Cl)c2=S)cc1OC,-18.7%,?,39.8µM*,3.3%,-7.7%
CCN1CCN(Cc2nc3ccc([N+](=O)[O-])cc3c(=O)n2-c2ccc(OC)cc2OC)CC1,30.9%,-4.1%,29.4%,1.6%,8.3%
CC1=NC(=O)C(N=Nc2cccc(C(=O)O)c2)N1c1ccccc1 (configuration not stated),7.08µM*,-3.7%,?,-11.4%,-3.5%
COc1cccc(/C=C2/C(=O)c3ccccc3OC2c2ccccc2)c1 (configuration not stated),-21.1%,.,.,.,.
COc1cccc(O)c1O,.,20µM*,.,-10.9%,50.1µM*
CN(CC(=O)NC(=O)NCc1ccccc1)Cc1ccc(Cl)cc1,-14.5%,-12.9%,44.7µM*,-3.9%,-10.2%
COc1ccc(CNC(=O)c2sc(=S)n(-c3ccccc3)c2N)cc1,?,25.1µM*,.,-6.4%,2.2%
O=[N+]([O-])c1cccc2nc(-c3ccccc3)c(-c3ccccc3)nc12,0.8%,-12.0%,39.8µM*,-2.5%,-11.6%
Cc1cc(C)nc(SCC(=O)NNC(=O)c2cccs2)n1,3.2%,6.2%,56.2µM*,-1.3%,-10.8%
Cc1ccc(C(=O)N2CCCC3(C2)Nc2cccnc2NC3=NC2CCCC2)cc1F (configuration not stated),61.9%,.,.,.,.
COc1ccc(-c2noc(-c3cccn3CC(=O)Nc3c(C)cccc3Cl)n2)cc1F,-20.0%,.,.,.,.
CCc1nnc(NC(=O)COc2ccc3c(c2)OCO3)s1,-25.8%,-29.1%,44.7µM*,3.2%,1.7%
CC(C)CC[n+]1ccn(-c2nc3ccccc3nc2[N-]S(=O)(=O)c2ccccc2)c1,0.3%,79.4µM*,12.0%[12.7 µM],-4.1%,11.1%
Cc1nc(N2CCN(C)CC2)c2cc(-c3ccccc3)sc2n1,-9.1%,?,50.1µM*,1.8%,3.5%
COc1ccc(-c2cc(C(=O)NCCC(=O)N3CCCC3)c3ccccc3n2)cc1OC,1.5%,.,.,.,.
CCOc1ccc(N2Nc3n[nH]c(N)c3N2)cc1,0.0%,12.3%,8.91µM*,0.6%,9.1%
Cc1c(C)n(CCCN(C)C)c2ncnc(NCc3ccccc3)c12,-21.9%,0.6%,79.4µM*,-2.1%,8.9%
Cc1ccc(C2C=C(c3ccccc3)Nc3nc(NS(=O)(=O)c4ccccc4)nn32)cc1 (configuration not stated),?,.,14.1µM*,-2.9%,-12.5%
CCN1CCN(C(=O)Nc2cccc3ccccc23)CC1,0.0%,0.4%,39.8µM*,-3.3%,-3.0%
COc1cc(OC)c(NC(=O)CSCc2cc(=O)n3cc(C)ccc3n2)cc1Cl,-16.7%,.,.,.,.
Cc1c(Nc2c3c(c(C#N)c4nc5ccccc5n24)CCC3)c(=O)n(-c2ccccc2)n1C,.,4.5%,50.1µM*,.,.
CC1=C(C(=O)N2CCCCC2)C(c2ccc(N(C)C)cc2)C2=C(CC(C)(C)CC2=O)N1 (configuration not stated),-14.4%,.,.,.,.
